Consider 110 compounds from ChEMBL document CHEMBL4513216, “Probing the Open Global Health Chemical Diversity Library for Multistage-Active Starting Points for Next-Generation Antimalarials” (ACS Infect Dis, 2020).

In all, about 69,000 compounds went through this assay and about 8,600 (12%) showed an effect of 50% or more. Shown is part of a subset that was picked to be rich in strong results.

The experiment concerns Plasmodium berghei. In words: Screen against P. berghei liver stage (PbLuc), transformed with Luciferase, at 10uM. To be noted: tested at 10 uM. The format is functional, HepG2.
Turning to `Cc1ccccc1CN1C[C@H]2CC[C@@H](C1)N(CC1CCC1)C2=O`, the INHIBITION is on record as 28.3%. With `CCc1n[nH]c(=O)c(C(=O)N2CCSCC2)c1CC`, the INHIBITION came out at 39.3%. For `CN1CCN(C(=O)Cc2ccsc2)Cc2cccnc21`, the INHIBITION is 64.9%. Next, `Cn1cc(CN2CCc3c(nc(-c4ccccn4)[nH]c3=O)C2)cn1`: 26.7%.

For `CCCN1CCc2nc(SCc3ccccc3)[nH]c(=O)c2C1`, the INHIBITION came to 17.7%. Next, `Cc1ccc(C(=O)NCc2ccnc(N(C)C)c2)c(C)c1`: -29.1%; `O=C1NCCN1C1CCN(CC(O)c2ccccc2F)CC1` (stereo not given): 0.45%; `c1cc(-c2nnn3c2COC(CNCC2CCOCC2)C3)ccn1` (stereo not given): 28.2%. Next, `Cc1ccc([C@@H]2CN(S(=O)(=O)N(C)C)C[C@H]2N(C)C)cc1`: -11.1%; `Cc1cnn(C2CCCN(C(=O)c3ccc(N4CCCC4)nn3)C2)c1` (stereo not given): 25.1%. `CN(C(=O)Nc1ccncc1)C1CCN(c2ccc(Cl)cc2)CC1`: the INHIBITION turned out to be 83.1%. Next, `COc1no[n+]([O-])c1-c1ccccc1`: 63.5%. As to `Cc1ccc(N2CCCC(NCc3cccs3)C2)nn1` (stereo not given), the INHIBITION is on record as -19.4%. For `CN(C)CCC(Nc1nc(N)nc2c1CCNCC2)c1ccccc1` (stereo not given), the INHIBITION is 68.5%. With `O=C1[C@@H]2CN(C3CCOCC3)C[C@H]2CCN1CC1CC1`, the INHIBITION is on record as 3.81%. `COc1cc(C(C)=O)ccc1OC12CCCN(CC1)C2` (stereo not given): the INHIBITION was found to be 47.7%. `Cc1cc(O)c(OCC(=O)/N=c2\[nH]c(C)c(C)s2)cn1`: the INHIBITION was -69.4%.

`NC(=O)[C@@H]1Cc2ccccc2CN1S(=O)(=O)N1CCCCC1`: the INHIBITION is 51%. Take `CC1(C)O[C@@](C)([C@H]2CC3(CCN(c4ncccn4)CC3)CO2)CC[C@@H]1O`: the INHIBITION was 32.7%. Next, `CN(C)C1CC2(CCN(C(=O)NC3CC3)CC2)c2ccccc21` (stereo not given): 61.1%; `Cc1ncsc1C(=O)NCc1ccnc(OCC(F)(F)F)c1`: 73.05%; `Cc1cccc(S(=O)(=O)NCC(C)(C)CC(C)O)c1C#N` (stereo not given): 18.8%.

`COc1ccc(-n2cccn2)c(CN2CCC3(CCCN(C)C3=O)C2)c1` (stereo not given): the INHIBITION is listed as 43.9%. Next, `Cc1cc(C(=O)NCCN2CCCCCC2)nn1C(C)(C)C`: 76.6%. The result for `Cc1ccc(NC(=O)Cc2cnc3n(C)c(=O)[nH]c(=O)n23)cc1` reads 0.207%. With `CNc1nc(CNC(=O)Nc2cccc(-n3ccc(C)n3)c2)cs1`, the INHIBITION is reported as 7.42%. The result for `O=C(NCc1cc[nH]n1)N1CCN(c2ncccn2)CC1` reads 33.3%; that for `c1ccc(C[C@H]2CN(Cc3nccs3)CC[C@@H]2OCC2CC2)cc1`, 62.5%.

Take `CCN(CCCc1ccccc1)CC1(C)Cc2c(N)nc(N)nc2O1` (stereo not given): the INHIBITION was 26.8%. The result for `CN1CCN(C(=O)NC2CCCC2)Cc2cccnc21` reads -29.3%; that for `Cc1ccccc1CNC(=O)N1C[C@@H]2C[C@H](C(=O)N3CCCC3)[C@H](C1)O2`, -16.9%; that for `CC(C)NC(=O)CN1CCC(c2cccc(F)c2)C1` (stereo not given), 45.65%. The result for `Cc1nc(C(C)n2cc3[nH]cccc-3c2=O)cs1` (stereo not given) reads 33.7%.

Take `Cc1noc(C2CCCN(C(=O)c3cccc(Cl)c3)C2)n1` (stereo not given): the INHIBITION turned out to be 39.5%.

Turning to `CC(=O)CN1CCC2(CC1)c1ccccc1[C@@H](N1CCSCC1)[C@@H]2O`, the INHIBITION turned out to be 22.3%.

As for `CCN(CCC1CCN(C(=O)NCc2nncn2CC)CC1)CC1CC1`, the INHIBITION is -38.2%. The result for `CCc1nnsc1C(=O)NCCc1nnc2n1CCC2` reads 14.3%; that for `O=C(C[S+]([O-])Cc1cccc(F)c1)NC1CCCC1` (stereo not given), 54.4%.

For the compound `Cc1nc(N2CCOCC2)nc2c1CCN(c1nccs1)CC2`, the INHIBITION worked out at 37.8%. `O=C1NCCN(CC2CC2)C12CCN(Cc1ccco1)CC2`: the INHIBITION is 45.5%. Next, `CCN1CCC2(CCC1=O)CN(c1ccnc(SC)n1)CCN2C` (stereo not given): 8.57%; `Cc1ncncc1C(=O)N1CCCN(Cc2nccn2C(C)C)CC1`: -49.5%. Next, `CN1CCN(CCc2ncnn2-c2ccc3c(c2)OCO3)CC1`: 89.9%; `COCCN1CCN(c2ccc(C)nn2)Cc2ccc(C)nc21`: 51.2%; `CN(C)C(=O)c1cccc(NC(=O)c2cnn(C)c2)c1`: 52.4%.

Regarding `Cc1cnc(-c2nc(C3CCN(Cc4ccccc4O)CC3)no2)cn1`, the INHIBITION came to 23.7%.

With `CCCc1nc(C)cc(N2CCC3(CCC(=O)N(CC(N)=O)C3)CC2)n1`, the INHIBITION worked out at -42.1%. Next, `O=C(Nc1nccs1)NC1CCN(CC2CCCC2)CC1`: 21.45%; `Cc1noc(C)c1C(=O)N1CCCC(c2cc(C(F)(F)F)[nH]n2)C1` (stereo not given): -27.9%; `CCSc1ncc(CN2CCC(O)(CN3CCOCC3)C(C)(C)C2)cn1` (stereo not given): 81%. Next, `CCn1ccnc1CN1CCN(Cc2cnc(C)cn2)CC1C` (stereo not given): 13.2%; `O=C(CC1CC1)N[C@@H]1CN(C(=O)c2cccs2)C[C@@H]2CCCO[C@@H]21`: 53.9%.

In the case of `Cc1noc2ncc(C(=O)N3CCCC3c3ccsc3)cc12` (stereo not given), the INHIBITION was -7.35%. In the case of `O=C(NCc1ccco1)[C@@H]1CCO[C@@H]2CCN(c3ccncn3)C[C@H]21`, the INHIBITION is 10%.

As to `Cc1ncsc1CN1C[C@H](C(=O)NCC2CC2)[C@@H]2CCO[C@@H]2C1`, the INHIBITION is 24.9%.

As for `COc1ccc(-c2csc3c2c(N)nc(=O)n3CC(N)=O)cc1`, the INHIBITION was found to be 58.2%. Consider `Cc1cc(NS(=O)(=O)c2ccc(C(=O)O)cc2F)ccc1F`, for which the INHIBITION is listed as -2.33%. The result for `O=C(c1csc(I)c1)N1CCc2c(ncn2C2CC2)C1` reads 76%. Next, `CCOCC1CN(Cc2ccsc2)Cc2cnn(C)c21` (stereo not given): 36.2%; `Cc1ncsc1CCN(C)C(=O)CN1C(=O)OC[C@@H]1c1ccccc1`: 66.5%; `CCn1c(SCC(N)=O)nnc1-c1csc2c1CCCC2`: 25.8%. For `Cn1ccc(NCc2cc3cc(F)ccc3o2)n1`, the INHIBITION was found to be -18%. Next, `CCc1nccn1CC(=O)N1C[C@@H]2CC[C@H]1CN(c1ncccn1)C2`: -22.4%; `CO[C@@H]1CN(c2ccccc2)S(=O)(=O)[C@@]12CCN(C)C2`: 32.1%; `COCCCNC(=O)CN1CCC(c2ccccc2)C1` (stereo not given): -4.99%. `O=C(Cc1cccc(F)c1)N1C[C@H]2CN(Cc3ccccn3)C[C@H]2C1`: the INHIBITION is recorded as 9.97%. The result for `c1cncc(N2CCC3(CCCN(c4ccncc4)C3)CC2)c1` reads -29%; that for `Cc1cccc(CNC2CC(=O)N(Cc3cccc(F)c3)C2)c1` (stereo not given), 13.87%; that for `CC(Oc1cccc(Cl)c1)C(=O)Nc1cnn(CC(=O)NC2CC2)c1` (stereo not given), 10.7%. Next, `CN(CC1(O)CCCN(c2ccccn2)C1)C(=O)CC1CCOCC1` (stereo not given): -51.4%.

For the compound `CN(C(=O)NCc1ccsc1)C1CCN(c2ccccc2)C1=O` (stereo not given), the INHIBITION came out at -10.2%.

As to `Cc1cc(O)ccc1-c1cc(-c2cnn(C)c2C2CC2)c(C#N)c(N)n1`, the INHIBITION came out at 87.9%. Next, `CNc1nc2cn(C3CCCC3)c(=O)c-2c[nH]1`: -24.5%. Consider `COc1cccc(OCC(=O)N2CCCSCC2CN2CCOCC2)c1` (stereo not given), for which the INHIBITION was 44.9%. Next, `CC(=O)N(Cc1noc(C)n1)C1CCN(CC2(O)CCCCC2)C1` (stereo not given): 33.7%.

Regarding `CCOc1ccc(NC(C)=O)cc1S(=O)(=O)Nc1cc(C)on1`, the INHIBITION was 54.2%. `O=C(N[C@@H]1CN(C2CCCC2)C[C@@H]2CCCO[C@@H]21)c1cnccn1`: the INHIBITION is recorded as -45.5%.

Take `CC(=O)c1ccc(N2CCN(C(=O)c3cnn4c3OCCC4)CC2)cc1`: the INHIBITION turned out to be 16%. The result for `CN1CCC(c2cnc(NCc3nccn3C)cn2)CC1` reads 33.2%. The result for `COc1cccc(N2CCN(Cc3cc(C)cc(F)c3)CC2=O)c1` reads 11.3%; that for `CCNC(=O)NC(=O)CN1CCCC1c1nc(C2CCCCC2)co1` (stereo not given), 10.8%. The result for `O=C1COC2(CCN(C(=O)c3ccco3)CC2)CN1Cc1ccccn1` reads 28.2%; that for `CC(C)CN1CC(O)CN(C(=O)c2cccc(C(F)(F)F)c2)CC1=O` (stereo not given), 45.7%.

On to `CC(=O)Nc1nc(C(=O)NCc2ccc(N3CCCCCC3)nc2)cs1`, for which the INHIBITION is given as 67.2%. Turning to `Cc1nc(Cn2c(=O)cnc3ccccc32)n(C)n1`, the INHIBITION came to 17.6%.

Regarding `CCN(C)C(=O)c1cccc(S(=O)(=O)NCCc2nc(C)cc(=O)[nH]2)c1`, the INHIBITION is given as 45.2%. Next, `O=C(NCC1CCCO1)c1cc(COc2ccccc2F)[nH]n1` (stereo not given): 16.8%; `CSCCC(=O)N1CCCN(Cc2cnn(C(C)C)c2)CC1`: 4.71%. As for `CN1CCN(c2ccc(F)cc2NC(=O)NCCn2ccnc2)CC1`, the INHIBITION is recorded as 37.9%.

For `CCn1cnnc1CNC(=O)NC(C)c1cccs1` (stereo not given), the INHIBITION came to 31%. Next, `Cn1c(CCCNC(=O)Nc2cn[nH]c2)nc2ccccc21`: -7.66%; `O=C(c1cnc(O)cn1)N1CCCC1c1nc2cc(F)ccc2[nH]1` (stereo not given): 17.5%. For the compound `CS(=O)(=O)Nc1ccn(Cc2cccc(Cl)c2)n1`, the INHIBITION is 22.6%.

Consider `O=C(c1ccc(F)cc1)N1CCC2(CC1)CC(N1CCOCC1)C2`, for which the INHIBITION is reported as -24.5%. Take `CN1CCC(c2n[nH]cc2-c2ccnc(N)c2)C1` (stereo not given): the INHIBITION came out at 16.05%. The result for `CNC(=O)[C@H]1C[C@H]2CN(Cc3ccccc3)C[C@@H]1O2` reads 1.7%.

Turning to `CC1CCC(n2cc3nc(N)[nH]cc-3c2=O)CC1` (stereo not given), the INHIBITION is -8.9%. On to `CN(C)c1ccc(C(=O)N2CCCc3cc(OC(F)(F)F)ccc32)cn1`, for which the INHIBITION is 26.7%.

As for `CN1C(=O)CCC12CCN(Cc1ccco1)CC2`, the INHIBITION is 16.1%. Next, `Cc1ccc(N2N=C(C(N)=O)S(=O)(=O)c3cccnc32)cc1`: 41.5%. For the compound `COCCCN(Cc1ccccn1)S(=O)(=O)Cc1ccccc1`, the INHIBITION is listed as 46.1%. The result for `CC(C)(C)c1cc(NC(=O)C2CCCO2)n(-c2ccccn2)n1` (stereo not given) reads 52.5%; that for `Cc1ccc(-c2[nH][nH]c(=O)c2CCN)cc1`, 44.9%. Next, `Cn1cc(C2COC3(CCN(C(=O)Cc4ccccc4)CC3)C2)cn1` (stereo not given): 48.4%.

As to `CC(C)N1CCC(C(=O)N2CCc3c(nc(CC4CC4)[nH]c3=O)C2)CC1`, the INHIBITION is listed as 53.8%.

In the case of `CCn1cc(C(=O)N2CCOCC2)cn1`, the INHIBITION is given as -60.9%. On to `Cn1cnnc1C1CCN(C(=O)CCOc2ccc(Cl)cc2)CC1`, for which the INHIBITION turned out to be 11.9%.

In the case of `COCCCN1CCCN(C(C)c2nc(C3CC3)no2)CC1` (stereo not given), the INHIBITION turned out to be 54.9%. Next, `O=C(c1ccc(=O)[nH]c1)N1CCc2c(nc(-c3cccnc3)[nH]c2=O)C1`: 61.8%; `CN(C)C(=O)COCc1nnc2n1CCN(Cc1ccsc1)C2`: 39.4%.
